Measured values reported in PubChem BioAssay (NCATS).
Inconclusive results are not listed. The source made the active and inactive calls. Unless noted, calls follow the shape of the full dose curve.

How the values were obtained:
[1] = Dual reporter qHTS for antagonist of Pregnane X Receptor (hPXR) against the NCATS DSHEA and TCM libraries: Fluorescence Readout (AID 1920061; active = well fitted curve in the direction sought with a large enough effect; an effect the other way counts as inactive or inconclusive; also: 0% is about no effect)
In short: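 Rifampicin-stimulated (2 uM final) hPXR-luciferase HepG2 cells were treated for 24 h with DSNP/TCM substances. Viability came from CellTiter-Fluor fluorescence, reporter activity from ONE-Glo luminescence.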

[2] = qHTS drug screen for cell cycle checkpoint inhibitors in PARPi-resistant BRCA-mutant ovarian cancer cell lines. (AID 1963452); conditions: PEO1/OlaR viability, CellTiter-Glo luminescence, 96 h, stronger effect = lower value
In short: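 PEO1, PEO4 and PEO1/OlaR ovarian cancer cells, 600 per well, exposed 96 h at 37C to a dilution series. Viability read by CellTiter-Glo luminescence, normalized to DMSO and empty wells; activity summarized as Z-AUC.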

[3] = qHTS for identification of novel therapeutic agents for treatment of microphthalmiaassociated transcription factor (MiT) renal cell carcinoma (RCC) (AID 1963991); conditions: CellTiter-Glo, 48 h, stronger effect = lower value
In short: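 Viability of three TFE3-fusion renal carcinoma lines measured by CellTiter-Glo after 48 h treatment with each of 1912 compounds at 11 concentrations. Responses scaled between DMSO (100%) and empty wells (0%) before curve fitting.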

[4] = qHTS profiling for inhibitors of Plasmodium falciparum proliferation (AID 504749; active = well fitted curve in the direction sought with a large enough effect; an effect the other way counts as inactive or inconclusive;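 also: 0% = DMSO vehicle and full inhibition = artemisinin control; nearly all actives have a fitted effect of over 60% in size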); conditions: P. falciparum in erythrocytes, SYBR Green DNA, 72 h, at 28.7 µM (top of the series)
In short: (§1)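 Three-day growth assay of blood-stage parasites in erythrocytes (0.3% parasitemia, 2.5% hematocrit) at 37 C, 5% CO2, quantified by SYBR Green DNA staining after overnight detergent lysis.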

[5] = tested on: 3D7; assay: as above; conditions: P. falciparum in erythrocytes, SYBR Green DNA, 72 h; series mostly up to 28.7 µM
In short: as §1

[6] = tested on: AA1029; assay: as above; conditions: P. falciparum in erythrocytes, SYBR Green DNA, 72 h; series mostly up to 28.7 µM
In short: as §1

[7] = tested on: AS120; assay: as above; conditions: P. falciparum in erythrocytes, SYBR Green DNA, 72 h; series mostly up to 28.7 µM
In short: as §1

[8] = tested on: ATS189; assay: as above; conditions: P. falciparum in erythrocytes, SYBR Green DNA, 72 h; series mostly up to 28.7 µM
In short: as §1

[9] = tested on: ATS95; assay: as above; conditions: P. falciparum in erythrocytes, SYBR Green DNA, 72 h; series mostly up to 28.7 µM
In short: as §1

[10] = tested on: C2A; assay: as above; conditions: P. falciparum in erythrocytes, SYBR Green DNA, 72 h; series mostly up to 28.7 µM
In short: as §1

[11] = tested on: CP185; assay: as above; conditions: P. falciparum in erythrocytes, SYBR Green DNA, 72 h; series mostly up to 28.7 µM
In short: as §1

[12] = tested on: CP192; assay: as above; conditions: P. falciparum in erythrocytes, SYBR Green DNA, 72 h; series mostly up to 28.7 µM
In short: as §1

[13] = tested on: CP194; assay: as above; conditions: P. falciparum in erythrocytes, SYBR Green DNA, 72 h; series mostly up to 28.7 µM
In short: as §1

[14] = tested on: CP201; assay: as above; conditions: P. falciparum in erythrocytes, SYBR Green DNA, 72 h; series mostly up to 28.7 µM
In short: as §1

[15] = tested on: CP211; assay: as above; conditions: P. falciparum in erythrocytes, SYBR Green DNA, 72 h; series mostly up to 28.7 µM
In short: as §1

[16] = tested on: CP215; assay: as above; conditions: P. falciparum in erythrocytes, SYBR Green DNA, 72 h; series mostly up to 28.7 µM
In short: as §1

[17] = tested on: CP217; assay: as above; conditions: P. falciparum in erythrocytes, SYBR Green DNA, 72 h; series mostly up to 28.7 µM
In short: as §1

[18] = tested on: CP237; assay: as above; conditions: P. falciparum in erythrocytes, SYBR Green DNA, 72 h; series mostly up to 28.7 µM
In short: as §1

[19] = measured here: PEO1 parental Z-AUC

Cc1cc2nc3c(=O)[nH]c(=O)nc-3n(CC(O)C(O)C(O)CO)c2cc1C (configuration not stated)
outcome [1]: inactive
Z-AUC [2]: -0.035 (inactive)
Z-AUC [2, 19]: 0.9
Z-AUC ([2]; measured here: PEO4 Z-AUC): 1
z-score ([3]; TFE3-RCC UOK109 viability, measured here: UOK109 Z-AUC): 1.42
z-score ([3]; TFE3-RCC viability, measured here: UOK124 Z-AUC): 0.421
z-score ([3]; TFE3-RCC viability, measured here: UOK145 Z-AUC): 0.538
activity, negative = inhibition ([4]; parasite line A): -17.3% (inactive)
activity, negative = inhibition ([4]; parasite line B): -10.6% (inactive)
Potency [5]: inactive
Potency [6]: inactive
Potency [7]: inactive
Potency [8]: inactive
Potency [9]: inactive
Potency [10]: inactive
outcome [11]: inactive
Potency [12]: inactive
Potency [13]: inactive
Potency [14]: inactive
Potency [15]: inactive
Potency [16]: inactive
Potency [17]: inactive
Potency [18]: inactive

O=S(=O)(O)c1ccc2cc(N=Nc3cc(S(=O)(=O)O)c4cccnc4c3O)ccc2c1
Z-AUC [2]: 0.327 (inactive)
Z-AUC [2, 19]: -0.476
Z-AUC ([2]; measured here: PEO4 Z-AUC): 0.158

CC(C)Oc1cc(Nc2nc(N[C@@H](C)c3ccc(F)cn3)ncc2Cl)[nH]n1
Z-AUC [2]: -1.59 (inactive)
Z-AUC [2, 19]: -1.36
Z-AUC ([2]; measured here: PEO4 Z-AUC): -0.661

O=C1CCCC(=O)C1C(=O)c1ccc(C(F)(F)F)cc1[N+](=O)[O-]
Z-AUC [2]: 0.835 (inactive)
Z-AUC [2, 19]: 1.44
Z-AUC ([2]; measured here: PEO4 Z-AUC): 0.656

CNC1CCC(N(Cc2cccc(-c3ccncc3)c2)C(=O)c2sc3ccccc3c2Cl)CC1 (configuration not stated)
Z-AUC [2]: 0.143 (inactive)
Z-AUC [2, 19]: 0.312
Z-AUC ([2]; measured here: PEO4 Z-AUC): 0.329

Cc1nn(Cc2ccccc2Cl)c(C)c1CN(C)CC(O)COc1ccc(Cl)cc1 (configuration not stated)
Z-AUC [2]: 0.675 (inactive)
Z-AUC [2, 19]: 0.673
Z-AUC ([2]; measured here: PEO4 Z-AUC): 0.908

NC(=O)c1ccc(N(C(N)=O)c2c(F)cccc2F)nc1-c1ccc(F)cc1F
Z-AUC [2]: -0.305 (inactive)
Z-AUC [2, 19]: -0.387
Z-AUC ([2]; measured here: PEO4 Z-AUC): 0.295

Fc1ccc(CNc2ncnc3ccc(F)cc23)cc1
Z-AUC [2]: -0.894 (inactive)
Z-AUC [2, 19]: -1.29
Z-AUC ([2]; measured here: PEO4 Z-AUC): -1.17

Cc1ccc2c(c1)C(=O)[C@]1(O)CCN(c3ccccc3)C1=N2
Z-AUC [2]: 1.54 (inactive)
Z-AUC [2, 19]: 1.18
Z-AUC ([2]; measured here: PEO4 Z-AUC): 1.07

COc1cc2c(cc1Cc1cccc(Cl)c1F)c(=O)c(C(=O)O)cn2[C@H](CO)C(C)C
Z-AUC [2]: 1.07 (inactive)
Z-AUC [2, 19]: 0.736
Z-AUC ([2]; measured here: PEO4 Z-AUC): 0.927

COc1ccc2nc3cc(Cl)ccc3c(Nc3cc(CN4CCCC4)c(O)c(CN4CCCC4)c3)c2n1
Z-AUC [2]: 1.63 (inactive)
Z-AUC [2, 19]: 0.591
Z-AUC ([2]; measured here: PEO4 Z-AUC): 1.29

COc1ccc(CCC(=O)Nc2nc3ccc(Cl)cc3s2)cc1OC
Z-AUC [2]: -1.42 (inactive)
Z-AUC [2, 19]: -0.917
Z-AUC ([2]; measured here: PEO4 Z-AUC): -0.954

CN[C@@H](C)[C@H]1[C@H](O)C[C@@]2(C)[C@@H]3CC[C@H]4C(C)(C)[C@@H](NC)CC[C@@]45C[C@@]35CC[C@]12C
Z-AUC [2]: 0.117 (inactive)
Z-AUC [2, 19]: 0.364
Z-AUC ([2]; measured here: PEO4 Z-AUC): 0.673

COc1cc2ncnc(Nc3cc(Br)c(O)c(Br)c3)c2cc1OC
Z-AUC [2]: -1.45 (inactive)
Z-AUC [2, 19]: -0.545
Z-AUC ([2]; measured here: PEO4 Z-AUC): -1.13

CCOC(=O)N1c2ccc(C(F)(F)F)cc2[C@@H](N(Cc2cc(C(F)(F)F)cc(C(F)(F)F)c2)C(=O)OC)C[C@H]1CC
Z-AUC [2]: -1 (inactive)
Z-AUC [2, 19]: 0.195
Z-AUC ([2]; measured here: PEO4 Z-AUC): -0.682

Cn1cnc(-c2cc3nccc(Oc4ccc(NC(=S)NC(=O)Cc5ccccc5)cc4F)c3s2)c1
Z-AUC [2]: -0.0485 (inactive)
Z-AUC [2, 19]: 0.327
Z-AUC ([2]; measured here: PEO4 Z-AUC): 0.301

COC1CCC(C(=O)c2ccc3nc4c(cc3c2)CCCO4)CC1 (configuration not stated)
Z-AUC [2]: -0.16 (inactive)
Z-AUC [2, 19]: -0.298
Z-AUC ([2]; measured here: PEO4 Z-AUC): 0.0226

CC1CCN(c2cc(N3CCN(C)CC3)ccc2NC(=O)c2cc(C#N)c[nH]2)CC1
Z-AUC [2]: -1.13 (inactive)
Z-AUC [2, 19]: -0.115
Z-AUC ([2]; measured here: PEO4 Z-AUC): 0.801

CC(C)CNc1ccnc(NCc2csc(-c3ccccc3)n2)n1
Z-AUC [2]: -1 (inactive)
Z-AUC [2, 19]: -0.906
Z-AUC ([2]; measured here: PEO4 Z-AUC): -0.83

C[C@@H](NC(=O)c1ncnc(N)c1Cl)c1ncc(C(=O)Nc2cc(C(F)(F)F)c(Cl)cn2)s1
Z-AUC [2]: 0.509 (inactive)
Z-AUC [2, 19]: 0.52
Z-AUC ([2]; measured here: PEO4 Z-AUC): 0.658

O=C(NC[C@H](O)CO)c1ccncc1Nc1ccc(I)cc1F
Z-AUC [2]: -0.995 (inactive)
Z-AUC [2, 19]: -0.351
Z-AUC ([2]; measured here: PEO4 Z-AUC): -0.367

Clc1ccc(C2(c3ccc(-c4cn[nH]c4)cc3)CCNCC2)cc1
Z-AUC [2]: 0.223 (inactive)
Z-AUC [2, 19]: 0.18
Z-AUC ([2]; measured here: PEO4 Z-AUC): 0.0319

CCOC(=O)c1c(CSc2ccccc2)n(C)c2cc(Br)c(O)c(CN(C)C)c12
Z-AUC [2]: 0.838 (inactive)
Z-AUC [2, 19]: 0.193
Z-AUC ([2]; measured here: PEO4 Z-AUC): 0.129

CC[C@H](C)n1cc(C)c2c(C(=O)NCc3c(C)cc(C)[nH]c3=O)cc(-c3ccc(N4CCNCC4)nc3)cc21
Z-AUC [2]: 1.9 (inactive)
Z-AUC [2, 19]: 1.58
Z-AUC ([2]; measured here: PEO4 Z-AUC): 1.72

c1cc(OCCN2CCCCC2)cc(-c2n[nH]c3ccc(-c4ncn[nH]4)cc23)c1
Z-AUC [2]: -0.663 (inactive)
Z-AUC [2, 19]: -0.209
Z-AUC ([2]; measured here: PEO4 Z-AUC): -0.626

Cc1cc(C(C)Nc2ccccc2)c2nc(N3CCOCC3)cc(=O)n2c1 (configuration not stated)
Z-AUC [2]: 0.744 (inactive)
Z-AUC [2, 19]: 1.25
Z-AUC ([2]; measured here: PEO4 Z-AUC): 1.25

Cn1c(=O)c(Oc2ccc(F)cc2F)cc2cnc(NC3CCOCC3)nc21
Z-AUC [2]: 1.26 (inactive)
Z-AUC [2, 19]: 1.1
Z-AUC ([2]; measured here: PEO4 Z-AUC): 1.01

CN(C)CC[C@H](CSc1ccccc1)Nc1ccc(S(=O)(=O)NC(=O)c2ccc(N3CCN(Cc4ccccc4-c4ccc(Cl)cc4)CC3)cc2)cc1[N+](=O)[O-]
Z-AUC [2]: -0.74 (inactive)
Z-AUC [2, 19]: 0.0363
Z-AUC ([2]; measured here: PEO4 Z-AUC): -1.54

CNC(=O)c1c(-c2ccc(F)cc2)oc2cc(N(CCO)S(C)(=O)=O)c(C3CC3)cc12
Z-AUC [2]: 0.51 (inactive)
Z-AUC [2, 19]: 0.436
Z-AUC ([2]; measured here: PEO4 Z-AUC): 0.532
